Rows were chosen to be rich in hits. Some 4.7% of all compounds tested hit in one or more screens of this group.
HepG2 viability – counter-screen for TGF-b inhibitors: cytotoxicity in HepG2 cells; HepG2 CAGA-GFP viability, ATP luminescence, 18 h; Potency, µM (series often up to 46.1 µM), usual class: cytotoxic; hit rate 0.76% among 410,000
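CellTiter-Glo luminescence gave cytotoxicity after 18 hours at 37 degrees C. The cells were HepG2 CAGA-GFP in 1% FBS DMEM, stimulated with 500 pg/mL TGF-beta after compound addition. %Activity was normalised to no-cell wells (complete cell-killing) and DMSO (no toxicity), and curves were fitted and classified.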
DRD3 antagonist – blocks the human D3 dopamine receptor | max response, negative = inhibition, % | AID 652054 | D3R cells, DiscoveRx beta-arrestin luminescence, antagonist mode; stronger effect = lower value | hit rate 2.5% among 360,000; in the data active = max response below about -50%; inconclusive = no clear call, values can overlap the other calls
Target sequence (P35462 whole entry, looked up): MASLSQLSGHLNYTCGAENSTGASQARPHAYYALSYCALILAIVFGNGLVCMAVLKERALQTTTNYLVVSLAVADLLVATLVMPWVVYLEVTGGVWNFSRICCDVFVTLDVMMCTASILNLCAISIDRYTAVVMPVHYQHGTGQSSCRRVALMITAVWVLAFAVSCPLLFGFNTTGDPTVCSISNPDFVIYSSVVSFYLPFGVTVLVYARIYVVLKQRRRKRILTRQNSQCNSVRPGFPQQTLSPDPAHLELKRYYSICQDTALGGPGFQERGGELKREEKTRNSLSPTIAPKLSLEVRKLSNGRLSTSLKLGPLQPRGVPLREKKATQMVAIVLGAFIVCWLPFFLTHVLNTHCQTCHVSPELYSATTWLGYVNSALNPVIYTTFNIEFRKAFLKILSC
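Cells plated overnight at 1500 cells/well, then exposed to library compounds with dopamine controls for 90 minutes at 37 degrees C. DiscoveRx reagent added for 30–60 minutes at room temperature; luminescence read, quantitative HTS format.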
S2 tox – cell viability loss in ATXN counter-screen; S2 cells (HEK-293 line with an ATXN2-luciferase reporter) viability, CellTiter-Fluor protease fluorescence, 24 h; Potency, µM (top dose mostly 56.7 µM), usual class: cytotoxic; hit rate 0.49% among 400,000; AID 651635; note: nearly all actives have a fitted effect of over 40% in size
ATXN2 expr inh – reduces ATXN2 reporter expression in HEK-293 cells; Potency, µM (doses to about 57 µM), actives largely listed as inhibitors; HEK-293 ATXN2-luciferase reporter, luminescence, 24 h; hit rate 0.72% among 360,000; AID 1745845; note: nearly all actives have a fitted effect of over 55% in size
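ATXN2-luciferase reporter cells (luciferase flanked by upstream and downstream ATXN2 gene portions) were treated 24 h at 37 °C with compounds at up to 57 uM. SteadyGlo luminescence gave expression; GF-AFC fluorescence gave viability.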
TGFb SMAD3 inh – TGF-b pathway inhibition; HepG2 CAGA-GFP TGF-b/SMAD3 reporter, GFP fluorescence, 18 h; TGF-beta stimulated, 500 pg/mL final; AID 588855; hit rate 1.2% among 410,000; Potency, µM (titrated, usually from 46.1 µM), most hits filed as inhibitors; note: nearly all actives have a fitted effect of over 65% in size
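Smad-responsive CAGA-GFP expression was quantified in HEPG2 cells exposed to compounds and 500 pg/mL final TGF-beta for 18 h at 37 degrees C; unstimulated wells defined full inhibition.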
DRD3 agonist – D3 dopamine receptor (human) agonism | P35462 | D3R DiscoveRx beta-arrestin cells, luminescence, 90 min | max activation, % | hit rate 0.58% among 410,000; in the data active = max activation above about 30%
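Cells at 1500/well, incubated overnight, then treated with pinned compounds (dopamine as control) for 90 min at 37 degrees C. DiscoveRx reagent added for 30 - 60 minutes at room temperature; luminescence read.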
A number is an active result; i = inactive; ? = inconclusive; nt = not tested or not shown; [ ] = another dose, or the depositor's remark. Unless noted, calls come from the whole dose curve; as a rule, active = well fitted curve in the direction sought with a large enough effect; inconclusive = small, poorly fitted or top-dose-only effect, or another doubt; inactive = no such curve, though single readings can be large; an effect the other way counts as inactive or inconclusive.

SMILES	HepG2 viability	DRD3 antagonist	S2 tox	ATXN2 expr inh	TGFb SMAD3 inh	DRD3 agonist
CC1CCCCC1NC(=O)CCC(=O)N1CCOc2ccc(Cl)cc21 (stereo unspecified)	i	-53	i	i	i	i
Cc1cccc(NC(=S)NCC(c2ccccc2)N(C)C)c1 (stereo unspecified)	i	?	?	i	i	i
O=C(ONc1ccc(N=NC(=O)c2ccccc2O)cc1)c1ccccc1	i	i	1.26µM	i	i	i
COc1ccc(Cl)cc1NC(=O)CSc1nc(=O)[nH]c2c1CCC2	i	nt	nt	nt	i	i
COc1ccc2nc(NC(=O)CN3CCN(C)CC3)sc2c1	i	-59.0	i	i	i	i
COc1cc(/C=C/C(=O)c2ccc3c(c2)OCO3)cc(OC)c1OC	22.4µM	i	?	?	17.8µM	i
C=C1OC(CO)(n2cnc3c(N)ncnc32)C(O)C1O (stereo unspecified)	i	nt	nt	nt	i	nt
O=c1c(N=Nc2ccccc2)c[nH]n1-c1ccccc1	i	-62	i	nt	i	i
CC(C(Sc1ccccc1N)c1ccccc1)[N+](=O)[O-] (stereo unspecified)	i	?	28µM	?	?	i
C/C(=N\NC(=O)c1cccc(S(=O)(=O)Nc2ccccc2Cl)c1)c1ccc(-n2ccnc2)cc1	i	-52	i	i	i	i
O=C(Cn1[nH]c(=O)c2ccccc2c1=O)OCC(=O)c1ccccc1	i	i	i	i	i	i
COc1cc(CN(C(=O)COc2ccc(C)c(C)c2)c2ccccn2)cc(OC)c1OC	i	nt	nt	nt	nt	i
CC(C)(C)C1CCC(OCC(O)CN2CCN(Cc3ccccc3)CC2)CC1 (stereo unspecified)	11µM	?	?	i	?	i
CC(=O)Nc1ccc(S(=O)(=O)NN=Cc2ccc(Cl)c(Cl)c2)cc1	i	-70.6	i	i	i	i
C[C@H](CO)N1C[C@H](C)[C@H](CN(C)CC2CCCCC2)Oc2ccc(NS(=O)(=O)c3ccc(F)cc3)cc2CC1=O	i	i	28µM	?	?	i
Cc1ccc(C)c(OCc2cc(C(=O)NC3CCN(Cc4ccccc4)CC3)no2)c1	i	-93	i	i	?	i
COc1ccc(-c2noc(-c3nnn(-c4ccc(C(C)C)cc4)c3C)n2)cc1OC	i	nt	nt	nt	nt	36.3
O=Cc1s/c(=N\S(=O)(=O)c2ccccc2)n(CCCCl)c1Cl	8.9µM	-120	5µM	?	4µM	i
O=C(C[N+]12CN3CN(CN(C3)C1)C2)c1ccc(Br)cc1	i	nt	nt	nt	i	nt
CC1CCCCN1CCCNC(=O)c1ccc2c(c1)sc1nc(-c3ccc(F)cc3)cn12 (stereo unspecified)	12.6µM	nt	31.6µM	14.1µM	?	i
CCOc1ccc(NC(=O)c2cc(S(=O)(=O)N3CCC(C)CC3)cn2C)cc1	i	nt	i	i	i	i
Clc1cccc(CNCCCSc2ncccn2)c1	i	-52	i	i	i	i
Fc1ccc(COc2ccc3ccccc3c2CNc2nn[nH]n2)cc1	i	i	i	i[11.3 µM]	i	i
COc1ccc(F)c(Cn2cnc3c(cnn3C(C)(C)C)c2=O)c1Cl	i	nt	nt	nt	i	nt
COc1ccc(NC(=O)Cn2nc(-c3ccncc3)ccc2=O)cc1Cl	i	nt	?	i	i	i
SMILES	HepG2 viability	DRD3 antagonist	S2 tox	ATXN2 expr inh	TGFb SMAD3 inh	DRD3 agonist
C1=CC2CC1CC2CN1CCN(Cc2ccccc2)CC1 (stereo unspecified)	i	-53.1	i	i	i	i
Nc1c(Cl)ncnc1N/N=C/c1ccc2ccccc2n1	i	?	10µM	7.94µM	4.47µM	i
CCc1ccccc1NC(=S)NC1CC2CCC(C1)N2Cc1ccc(F)cc1 (stereo unspecified)	i	-90	i	i	i	i
CC[N+]1(CC(=O)c2ccc(OC)cc2)CCCCC1	i	nt	nt	nt	i	nt
Cc1ccc(C(=O)C2=C(O)C(=O)N(Cc3cccnc3)C2c2cccc(Oc3ccccc3)c2)o1 (stereo unspecified)	i	-69	i	i	i	i
C=CC[C@@H](CC(=O)N[C@@H](CO)Cc1ccccc1)C(=O)N[C@H](COC(=O)[C@H](CC=C)CC(=O)OC(C)(C)C)Cc1c[nH]c2ccccc12	i	i	nt	?	?	i
CN(C)c1ccc(-c2c3ccccc3nc3ccccc23)cc1	i	nt	nt	nt	i	nt
COc1ccc(C(=O)CCS(=O)(=O)c2ccc(C)cc2)cc1OC	15.8µM	i	i	i	?	i
O=C(Nc1cccc2ncccc12)c1ccc([N+](=O)[O-])o1	13µM	i	i	i	13µM	i
CC(C)(C)n1ncc2c(=O)n(Cc3cccc(OC(F)(F)F)c3)cnc21	i	nt	nt	nt	?	nt
CN(C)C(=O)CCC(=O)N1CCCC(C(=O)c2ccc3c4c(cccc24)CC3)C1 (stereo unspecified)	i	i	i	i	i	i
COc1cc(-c2cnc3ccccc3c2)cc2c1OCCN(C(=O)Cn1nccc1C)C2	nt	nt	i	nt	nt	nt
CCOC(=O)c1ccc(NC(=O)c2cnn(-c3ccc(C)cc3C)c2C2CCN(C(=O)OC(C)(C)C)CC2)cc1	i	nt	?	i	i	i
CCN(CC)S(=O)(=O)c1ccc2c(c1)N(CC(=O)Nc1ccccc1F)C(=O)C1CCCN21 (stereo unspecified)	i	nt	nt	nt	nt	i
CCOc1ccc(-c2csc(/C(C#N)=C/c3ccc(Br)cc3)n2)cc1	i	nt	i	i	i	i
CC(C)CC(N)c1csc(Nc2ncccn2)n1 (stereo unspecified)	i	i	?	?	11µM	i
CCC(C(=O)OCCN1CCOC(c2ccccc2)C1C)c1ccccc1 (stereo unspecified)	nt	nt	i	i	nt	nt
c1ccc(CNc2nc(N3CCOc4ccccc43)nc3c2CCCC3)cc1	nt	nt	nt	i	nt	nt
Cc1cc(=O)c(C(=O)O)cn1Nc1ccc(Cl)cc1	i	-53	?	i	i	i
C=CCn1c(SCC(=O)Nc2ccc3c(c2)OCO3)nnc1-c1cc(Br)ccc1O	i	-51	i	i	i	i
CCC[C@@H]1C[C@@]1(CCC)[C@@H](NP(=O)(c1ccccc1)c1ccccc1)c1ccc(C(=O)OC)cc1	14µM	i	?	?	11µM	i
O=C(c1ccco1)N1CCN(Cc2ccc(Br)cc2)CC1	i	i	i	i	i	33
COc1cccc(-c2noc(COc3ccc(C(C)(C)C)cc3)n2)c1	i	nt	i	i	i	i

Screens as filed in PubChem BioAssay.
